ULK1 primary = inhibitors of human ULK1 kinase | O75385 | AlphaScreen Atg13 phosphorylation by ULK1, luminescence | inhibition, % at 5.96 µM | AID 1259251 | 1.9% of 30,000 active; in the data active means inhibition above about 43%
ASK1 inh = inhibitors of human ASK1 kinase; inhibition, % at 7.44 µM; Q99683; AID 1159602; 0.99% of 22,000 active; AlphaScreen MKK6 phosphorylation by ASK1, luminescence; in the data active means inhibition above about 35%
Each line names hits and unclear results; the compound was inactive in the other large screens. Hits are enriched below; roughly 2.5% of the tested compounds scored in any of these assays.

O=C(Cc1ccccc1)Nc1cc(-c2ccnc(Nc3ccc(N4CCOCC4)cc3)c2)nn1CCc1ccccc1	none
Fc1cc(-c2ccnc(Nc3ccc(N4CCOCC4)cc3)n2)cc(N2CCOCC2)c1	none
CNC(=O)c1ncccc1Nc1cc(Nc2ccc3c(c2)CC(=O)N3)ncc1C(F)(F)F	none
Fc1ccc(Nc2nccc(-c3cncc(N4CCOCC4)c3)n2)cc1	none
OCC1CCCN1c1nc(NCCOc2ccccc2)c2ncn(C3CCCCC3)c2n1 (stereo not given)	none
CN(C)c1cccc(Nc2nc(N)c3ncn(-c4ccccc4)c3n2)c1	none
CCNc1ncc(C(=O)NC2CC2)s1	none
COc1cc2nc(N3CCCC3CO)nc(Nc3ccc(NC(C)=O)cc3)c2cc1OC (stereo not given)	none
O=C(NCc1cccnc1)c1ccc2nc(Br)sc2c1	ULK1 primary 45
Cc1nn(C)c(C)c1-c1ncc(C(=O)NCCCN2CCCC2=O)s1	none
c1cn(Cc2ccc(Nc3nccc(-c4cncc(N5CCOCC5)c4)n3)cc2)cn1	ULK1 primary 60
Oc1c(I)cc(I)c2cccnc12	ULK1 primary 51.1 (no result: ASK1 inh)
OC1CCN(c2ccc(Nc3nccc(-c4cc(F)cc(N5CCOCC5)c4)n3)cc2)CC1	ULK1 primary 45
NC(=O)c1ccccc1Nc1ccnc(Nc2ccc(N3CCOCC3)cc2)c1	none
CNC(=O)c1cc(F)ccc1Nc1cc(Nc2ccc(N3CCCC3=O)cc2)ncc1C(F)(F)F	ULK1 primary 73
COc1cc(Nc2nc(NCCO)c3[nH]cnc3n2)cc(OC)c1OC	ULK1 primary 63
CC(C)n1cnc2c(Nc3ccc(N4CCOCC4)cc3)nc(-c3cccc(N)c3)nc21	none
CN1CCN(C(=O)c2ccc(-c3cccc(C(=O)NCc4ccccc4)n3)cc2)CC1	ULK1 primary 70
c1cc(-c2cc(N3CCC4(CC3)OCCO4)nc(-c3ccncc3)n2)ccn1	none (no result: ASK1 inh)
O=C(CCl)Nc1nc(-c2ccc(Br)cc2)cs1	ULK1 primary 45 (no result: ASK1 inh)
O=C(Nc1ccccc1)c1csc(N2CCC(N3CCOCC3)CC2)n1	none
CCOC(=O)C(C)(N)Cc1ccc(O)c(O)c1 (stereo not given)	none (no result: ASK1 inh)
O=C(Nc1ccc(N2CCOCC2)cc1)c1csc(Nc2ccc(N3CCOCC3)cc2)n1	none
CCN(CC)C(=O)C1CCCN(c2nc3ccc(C(=O)NC4CCN(Cc5ccccc5)CC4)cc3s2)C1 (stereo not given)	none
CC(C)N(CCNc1nc(-c2ccc(N3CCOCC3)nc2)nc2nc[nH]c12)C(C)C	none
Nc1n[nH]c2c(Br)cc(NC(=O)C3COc4ccccc4O3)cc12 (stereo not given)	ULK1 primary 57.9
O=C1CCCN1CCCNc1nc(Nc2ccccc2)c2[nH]cnc2n1	none
Fc1cc(-c2nc(Nc3cccc(Cn4cccn4)c3)ncc2F)cc(N2CCOCC2)c1	none
c1cc(Cn2cccn2)cc(Nc2nccc(-c3cncc(N4CCOCC4)c3)n2)c1	ULK1 primary 80
COc1cc(Nc2cc(C)nc(-c3ccc(C(=O)NC4CC4)cc3)n2)cc(OC)c1OC	none
CCN(CC)C(=O)C1CCCN(c2ncc(C(=O)Nc3ccc(N4CCOCC4)cc3)s2)C1 (stereo not given)	ULK1 primary 48.5
C=CCN1CCN(c2c(Cl)cccc2NC(=O)c2cccc(Br)c2)CC1	none
CCC(=O)c1c(O)cc(O)cc1O	ULK1 primary 62.0 (no result: ASK1 inh)
CCCNc1nc(Nc2nc3ccccc3n2C)nc2c1ncn2C1CCCCC1	none
CC(=O)Nc1ccc(Nc2nc(NCc3ccc4c(c3)OCO4)nc3c2ncn3C(C)C)cc1	none
COc1cc(N2CCOCC2)ccc1Nc1cc(Nc2ccccc2C(N)=O)c(C)cn1	none
COc1ccc2c(c1)CC(C(=O)Nc1ccc(-c3cn[nH]c3)cc1OCCC(C)C)CO2 (stereo not given)	none
Cc1cc(Nc2ccc(N3CCOCC3)cc2)nc(N2CCc3ccccc3C2)n1	ASK1 inh 58
Cn1ncc(-c2ccnc(Nc3ccc(N4CCOCC4)cc3)c2)c1Nc1ccccc1	none
COc1ccc(-c2ncc(C)c(Nc3cc(OC)c(OC)c(OC)c3)n2)cn1	ULK1 primary 55
CC(C)n1c(Nc2ccc(N3CCOCC3)cc2)nc2c(Nc3ccccc3)ncnc21	none
CC(=O)Nc1cc(-c2ccnc(N)n2)ccc1NC(=O)COc1cccc(C)c1	none
Cn1cc(-c2ccc3cnc(Nc4ccc(-n5cnc(N6CCOCC6)n5)cc4)nc3c2C(F)(F)F)cn1	none
c1cc(Nc2cc(C3CC3)[nH]n2)cc(Nc2ccc(N3CCOCC3)cc2)n1	ULK1 primary 47
c1ccc(CNc2nc(Nc3ccc(N4CCOCC4)cc3)nc3c2ncn3C2CCCCC2)cc1	none
CC(C)[C@@H](O)C(=O)N[C@H]1CC[C@@H](C(=O)Nc2ccc3[nH]ncc3c2)C1	none
c1ccc(Nc2nc(N3CCN(c4ccccn4)CC3)nc3nc[nH]c23)cc1	none
N#Cc1ccc(Nc2nccc(-c3cncc(N4CCOCC4)c3)n2)cc1	none
Cc1cc(Nc2ccc(OCCN3CCCCC3)cc2)nc(-c2cccc(OC(F)(F)F)c2)n1	none
Cc1[nH]nc2ccc(Nc3nccc(-c4cncc(N5CCOCC5)c4)n3)cc12	ULK1 primary 49

Screens (PubChem BioAssay)
